Data published in PubChem BioAssay (NCATS).
Inconclusive results are not listed. Unmarked numbers belong to inactive results. Active and inactive are the calls of the source. Calls come from the whole dose curve; as a rule, active = well fitted cell-killing curve with a large enough effect; inconclusive = small, poorly fitted or top-dose-only effect, or effect the other way; inactive = flat fitted curve, though single readings scatter.

Assay: Cell Viability - LYMP2-003 (AID 965);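 note: cells exposed to compounds for 24 h before reading; nearly all actives have a fitted effect of over 50% in size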;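 for activity change, negative = cytotoxicity: 0% = DMSO only and full effect = 92 µM tetraoctylammonium bromide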
Settings: LYMP2-003 lymphoblastoid cell viability; series mostly up to 92.2 µM; activity change, negative = cytotoxicity: at the top concentration
Description: NIH Chemical Genomics Center [NCGC]
NIH Molecular Libraries Screening Centers Network [MLSCN]
National Institutes of Environmental Health Sciences [NIEHS]
National Toxicology Program [NTP]
We have developed a 1536-well cell-based assay for quantitative high throughput screening (qHTS) against a number of cell lines to determine in vitro cytotoxicity of small molecules. This particular assay uses a human lymphoblastoid cell line (LYMP2-003) purchased from Coriell Institute for Medical Research.
NCGC Assay Protocol Summary:
The CellTiter-Glo luminescent cell viability assay (Promega) is a homogeneous method to measure the number of viable cells in culture. The end point readout of this assay is based on quantitation of intracellular ATP, an indicator of metabolic activity, using the luciferase reaction. Luciferase catalyzes the oxidation of beetle Luciferin to oxyluciferin and light in the presence of ATP. The luminescent signal is proportional to amount of ATP present.
Using the CellTiter-Glo luminescent cell viability assay, the amount of cellular ATP was measured in the lymphoblastoid cell line with complete culture medium following compound treatment for 24 hours. The assay was performed in opaque white Kalypsys 1536-well plates. In the screen, tetraoctylammonium bromide was used as positive control. Library compounds were measured for their ability to cause acute toxicity in the cell line, as reflected by a decrease in intracellular ATP levels, in a concentration-dependent manner. […] AC50 values were determined from concentration-response data modeled with the standard Hill equation.
qHTS protocol for CellTiter Glo lymphoblastoid cellular assay
[Step] [Parameter] [Value] [Description]
1. Reagent; 5 uL; 2500 lymphoblastoid cells/well
2. Time; 5 hr; 37 C incubation
4. Controls; 23 nL; Tetraoctylammonium bromide 6.4pM to 92 uM
5. Time; 24 hr; 37 C incubation
6. Reagent; 5 uL; CellTiter Glo reagent
7. Time; 30 min; Room Temperature
8. Detection; Luminescence; Viewlux plate reader
Keywords: cell viability, cytotoxicity, lymphoblastoid cell line, luminescence, NTPHTS, NTPHTS_NCGC, NIEHS, DSSTox, MLSMR, MLSCN, NIH Roadmap, qHTS, NCGC
Potency is the fitted concentration of half-maximal effect.

Compound | activity change, negative = cytotoxicity | Potency
CO[C@H]1/C=C/O[C@@]2(C)Oc3c(C)c(O)c4c(O)c(c5c(c4c3C2=O)NC2(CCN(CC(C)C)CC2)N=5)=NC(=O)/C(C)=C\C=C\[C@H](C)[C@H](O)[C@@H](C)[C@@H](O)[C@@H](C)[C@H](OC(C)=O)[C@@H]1C | -19% | –
Cc1cc(Nc2ccc(O)cc2)ccc1N | – | 50.1 µM (active)
CCCCCC/C(C=O)=C\c1ccccc1 | 14.2% | –
Cc1ccc(S(=O)(=O)Oc2ccc(N=Nc3ccc(-c4ccc(N=Nc5c(O)ccc6cc(S(=O)(=O)O)cc(S(=O)(=O)O)c56)c(C)c4)cc3C)cc2)cc1 | -21.6% | –
C=CC(=O)OCCOCCOC(=O)C=C | – | 12.6 µM (active)
CNc1ccc(O)cc1 | – | 5.01 µM (active)
CN1[C@H]2CC(OC(=O)[C@H](CO)c3ccccc3)C[C@H]1[C@H]1O[C@H]12 (stereo partly specified) | – | inactive
Cc1cccc(O)c1C | 10.6% | –
O=C1OC(O)C(C(Cl)Cl)=C1Cl (stereo unspecified) | – | 15.8 µM (active)
O=[N+]([O-])c1cc([N+](=O)[O-])c2ccc(S(=O)(=O)O)cc2c1O | 14.7% | –
CC(=O)Nc1ccc(C(=O)CCl)cc1 | – | 6.31 µM (active)
O=C1OC2(c3cc(Br)c(O)c(Br)c3Oc3c2cc(Br)c(O)c3Br)c2c(Cl)c(Cl)c(Cl)c(Cl)c21 | -23.2% | –
C/C=C1\C(=O)C[C@H]2[C@@H]3CCC4=CC(=O)CC[C@]4(C)[C@H]3CC[C@]12C | -29.2% | –
Cc1cc(O)c(C(C)(C)C)cc1Sc1cc(C(C)(C)C)c(O)cc1C | – | 31.6 µM (active)
O=Cc1ccc(Cl)c(Cl)c1 | 26% | –
CCC(C)Nc1ccc(NC(C)CC)cc1 (stereo unspecified) | – | 10 µM (active)
Nc1ccc2cc3ccccc3cc2c1 | -5.53% | –
CN(C)c1ccc(C2(c3ccc(N(C)C)cc3)OC(=O)c3cc(N(C)C)ccc32)cc1 | -6.12% | –
c1ccc2c(c1)ccc1cc3c(ccc4ccccc43)cc12 | 14.1% | –
ClC1=C(Cl)C(Cl)(Cl)C(Cl)=C1Cl | 25% | –
C=C(C)c1ccccc1 | 2.32% | –
CCCCCCCC[N+](CCCCCCCC)(CCCCCCCC)CCCCCCCC | – | 10 µM (active)
c1ccc2c(c1)-c1cccc3c1c-2cc1ccccc13 | -0.736% | –
O=C=Nc1ccc(Cc2ccc(N=C=O)cc2)cc1 | 12.9% | –
O=C(OCC(COC(=O)c1ccccc1)(COC(=O)c1ccccc1)COC(=O)c1ccccc1)c1ccccc1 | 1.79% | –
O=C(/C=C/c1ccc(O)c(O)c1)OC1C[C@](O)(C(=O)O)C[C@@H](O)[C@H]1O (stereo partly specified) | – | inactive
